What all share (assay): NCI-60 one-dose screen, 48 h (100 = growth as untreated, 0 = no growth, -100 = all killed)
Holding throughout (conditions): 10 µM unless noted

Test [1] relates to NCI-H23 lung.
The test system of test [2] is NCI-H226 lung.
In test [3] the test system is NCI-H322M lung.
In test [4] the test system is HOP-62 NSCLC.
Test [5] deals with NCI-H460 lung.
The test system of test [6] is HOP-92 NSCLC.
In test [7] the test system is NCI-H522 lung.
The test system of test [8] is A549/ATCC NSCLC.
Test [9] has as its system 786-0 renal.
Test [10] relates to COLO 205 colon.
The test system of test [11] is DU-145 prostate.
In test [12] the test system is K-562 leukemia.
The test system of test [13] is MALME-3M melanoma.
Test [14] relates to RXF 393 renal.
Test [15] has as its system SF-268 CNS.
The test system of test [16] is SF-295 CNS.
Test [17] concerns SF-539 CNS.
For test [18], the system named is UACC-257 melanoma.
The subject of test [19] is M14 melanoma.
The test system of test [20] is MDA-MB-231 breast.

The panel holds about 83,000 compounds, 20% with a hit somewhere; the sample as a whole holds those more often.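 Each cell line was grown in a 96-well plate and treated with one concentration of compound for 48 hours. Values below 10 were considered active.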 Unmarked numbers belong to inactive results. The source made the active and inactive calls.

Take `Cn1c(=O)[nH]c2ccccc2c1=O`: the growth in test [1] is 104%; in test [2] it was 109%; in [3], 105%; in test [4], 99.6%; in test [5] it was 111%; in test [6] it was 143%. Besides, the growth in [7] was 96.6%; in [8], 100%; in [9] it was 97.5%; in [10], 114%; in test [11], 104%; in test [12] it was 103%. In addition, the growth in test [13] was 100%; in test [14], 102%; in test [15] it was 107%; in test [16] it was 94.4%; in [17] it was 98.8%; in test [18] it was 102%. Besides, the growth in test [19] is 107%.
In the case of `CC(CC(CCC(=O)O)(c1ccccc1)c1ccccc1)N(C)C` (stereo unspecified), the growth in test [1] was 98.8%; in test [2], 95.3%; in test [3] it was 95.9%; in test [4] it was 96.6%; in test [5], 107%; in [6], 102%. Also, the growth in test [7] was 105%; in test [8], 89.8%; in test [9], 98.5%; in [10] it was 104%; in test [11], 115%; in test [12], 103%. The growth is 109% in test [13]; 105% in test [14]; 102% in test [15]; 93% in [16]; 95.1% in [17]; 88.9% in test [18]. The growth in test [19] is 95%.
On to `c1cc(CNCCNCc2ccncc2)ccn1`, for which the growth in [1] is 112%; in [2], 103%; in test [3] it was 97%; in test [4] it was 103%; in test [5] it was 116%; in test [6], 97.5%. Further, the growth in [7] is 108%; in [8], 97.7%; in test [9], 104%; in test [10] it was 113%; in [11] it was 115%; in [12], 108%. The growth in test [20] was 104%; in [14] it was 107%; in [15], 104%; in test [16], 104%; in [17] it was 105%; in [18] it was 93.7%. Further, the growth in test [19] is 109%.
`C1=NCCc2ccccc21`: the growth is 93.8% in test [1]; 85.8% in [2]; 105% in test [3]; 89.4% in [4]; 103% in [5]; 92.1% in [6]. Also, the growth in test [7] is 114%; in test [8], 98.5%; in test [9] it was 103%; in [10], 101%; in test [11] it was 111%; in test [12] it was 107%. In addition, the growth is 99% in test [20]; 104% in test [14]; 95% in test [15]; 100% in [16]; 96.5% in [17]; 94.8% in [18]. Moreover, in test [19], the growth was 94.2%.
Regarding `CC(=O)NNC(=S)/N=C\C(C(=O)c1ccccc1)=C(/O)c1ccccc1`, the growth in [1] is 90.1%; in test [2] it was 96.2%; in [3], 94.1%; in test [4], 88.2%; in test [5] it was 110%; in test [6] it was 100%. The growth in test [7] was 86.3%; in test [8], 87.3%; in [9] it was 99.8%; in [10], 108%; in [11], 108%; in [12] it was 101%. Besides, the growth in test [20] is 89.6%; in [14], 97.7%; in [15], 99.2%; in [16] it was 108%; in test [17], 101%; in test [18], 102%. The growth in test [19] is 103%.
Consider `COc1ccc(/C=C\C(=O)/C=C/c2ccc(OC)cc2)cc1`, for which the growth was 84.7% in test [1]; 81.4% in test [2]; 99.6% in test [3]; 95.4% in test [4]; 107% in test [5]; 109% in [6]. The growth is 94.7% in test [7]; 102% in test [8]; 83.5% in [9]; 107% in test [10]; 96.4% in test [11]; 9.76% (active) in [12]. The growth was 95.1% in test [13]; 100% in [14]; 105% in test [15]; 101% in test [16]; 62.8% in [17]; 106% in [18]. For the same molecule, the growth in test [19] is 40.2%.
Take `COc1ccc(-c2csc(NC(=O)Nc3nc(-c4ccc(OC)cc4)cs3)n2)cc1`: the growth was 66.8% in test [1]; 70.6% in [2]; 90.1% in [3]; 106% in [4]; 84.7% in [5]; 89% in test [6]. For the same molecule, the growth is 92.5% in test [7]; 81.3% in test [8]; 97.8% in test [9]; 98.5% in [10]; 72.8% in test [11]; 67.5% in test [12]. The growth in [20] was 92.9%; in [14], 98.5%; in [15], 81.9%; in test [16] it was 87.9%; in test [17] it was 90%; in test [18], 67.4%. Also, the growth in test [19] is 83.6%.
As for `Cc1[nH]nc(C(N)=O)c1[N+](=O)[O-]`, the growth in test [1] was 89.2%; in test [2] it was 87.6%; in test [3] it was 105%; in test [4], 77.5%; in [5], 98.9%; in [6], 84.1%. In addition, the growth in test [7] was 106%; in test [8], 101%; in test [9], 103%; in test [10] it was 102%; in test [11], 103%; in [12], 126%. In addition, the growth in test [13] is 94%; in test [14] it was 86.9%; in [15] it was 99.4%; in [16] it was 99%; in test [17], 93.3%; in [18], 93.7%.

Values taken from PubChem BioAssay (NCI).
